Sampled rows, rich in hits. Any-hit rate of the full collection: about 1.8%.
CtBP-E1A inh: qHTS Assay for Inhibitors of the CtBP/E1A Interaction; AID 651724, 2012; activity change, % (no concentration beside the values); actives 0.49% (n = 340,000); AlphaScreen GST-E1A/His-CtBP binding, 1536-well; hits give low values
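Protein mix (5X: 125 nM each GST-E1A, His-CtBP) was incubated with pinned compound 2 h at 37 deg C in dark, in 50 mM Tris pH 8.0 buffer with 300 mM NaCl. Glutathione donor and nickel acceptor beads followed; AlphaScreen signal read after 1 h.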
PI4K2A block: qHTS for small molecular inhibitors of PI4K2A. Phosphatidylinositol 4-kinase type 2-alpha (Homo sapiens), Q9BTU6. purified PI4K2A, ADP-Glo luminescence, 1 h; hits give low values. activity change, negative = inhibition, % at 76.9 µM. actives 0.13% (n = 420,000); in the data active = activity change below about -50%; inconclusive = mostly about -30% to -49%;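 also: -100% = wells without enzyme as full effect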
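PI4K2A activity was measured by ADP-Glo luminescence: enzyme (4 ug/mL stock) and phosphatidylinositol (1.2 mM stock) in Tris pH 7.5/MgCl2/EGTA/Triton X-100 buffer were reacted with ATP (300 microM stock) for one hour at ambient temperature.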
PI5P4Ka inh: qHTS for Inhibitors of phosphatidylinositol 5-phosphate 4-kinase (PI5P4K). actives 1.2% (n = 330,000). Phosphatidylinositol 5-phosphate 4-kinase type-2 alpha (Homo sapiens), P48426. AID 652105, 2013. max response, %. PI5P4Kalpha enzyme, ADP-Glo luminescence, 60 min; hits give low values; active = max response of -50% or lower; inconclusive = between -30% and -50%; inactive = -30% or higher; also: value at the top dose of about 77 µM
Target sequence (P48426 whole entry, looked up): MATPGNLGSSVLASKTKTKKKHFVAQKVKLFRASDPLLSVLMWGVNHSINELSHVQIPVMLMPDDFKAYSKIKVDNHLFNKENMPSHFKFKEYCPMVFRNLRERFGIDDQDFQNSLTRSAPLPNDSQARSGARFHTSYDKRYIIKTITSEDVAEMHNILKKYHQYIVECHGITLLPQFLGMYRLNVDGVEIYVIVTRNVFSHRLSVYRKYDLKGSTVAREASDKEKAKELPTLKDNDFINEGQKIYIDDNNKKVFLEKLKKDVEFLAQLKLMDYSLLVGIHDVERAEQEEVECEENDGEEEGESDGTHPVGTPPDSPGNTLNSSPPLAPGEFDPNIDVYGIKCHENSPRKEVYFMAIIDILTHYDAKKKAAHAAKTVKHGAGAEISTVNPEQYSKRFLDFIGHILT
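Compounds were pin-transferred onto PI5P4Kalpha and substrate in HEPES pH 7.4 buffer with EGTA, CHAPS and 5% DMSO. ATP (5 microM final) started the reaction, which ran 60 minutes at room temperature before ADP-Glo detection.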
pAkt inh: HTS Assay for Inhibitors of Akt Phophorylation: Primary Screen; activity change, % for hits at 50 µM; actives 0.32% (n = 360,000); Neuro2A IGF-stimulated pAkt S473 HTRF, 20 min; hits give low values; in the data active = activity change below about -80%; inconclusive = mostly about -51% to -80%
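Neuro2A cells in DMEM with 0.5% FBS, overnight at 37 deg C, given compound at single 50 µM final, then IGF (6 nM final) for 20 min at 37 deg C. Lysed; phospho-Akt Ser473 by HTRF after 24 h, 665/615 ratio.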
Six1-Eya2 inh: qHTS Assay for Inhibitors of the Six1/Eya2 Interaction | AlphaScreen GST-Six1/His-Eya2 binding, biochemical; hits give low values | activity change, % (concentration not given with the values) | actives 0.56% (n = 360,000)
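Homogeneous AlphaScreen proximity assay pairing GST-Six1 with His-tagged Eya2 (added as 5X mix: 250 nM and 500 nM) in 50 mM Tris pH 8.0, 300 mM NaCl, 1 mM TCEP. Glutathione donor and nickel acceptor beads; 1 h, 37 °C, dark.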
* = called active by the depositor. Rule as the data show it, unless noted: active = activity change below about -65%; inconclusive = mostly about -30% to -63%; inactive = weaker than that. Unless noted, % is scaled to controls: 0 for no effect and ±100 for the full control effect.

`O=C1CS(=O)(=O)N(Cc2cccc(F)c2)c2ccc(Br)cc21` gave CtBP-E1A inh -0.2, PI4K2A block -4.2, PI5P4Ka inh -17.4, pAkt inh inactive and Six1-Eya2 inh -6.7.
Screening COc1ccc(CCNC(=O)c2ccc(CNc3nc(=S)[nH]c4ccccc34)cc2)cc1OC returned CtBP-E1A inh -4.8, PI4K2A block -3.9, PI5P4Ka inh 5.0, pAkt inh inactive and Six1-Eya2 inh 2.5.
CCO/C(C)=C1/SC(=S)NC1=O was read as CtBP-E1A inh 3.0, PI4K2A block -1.8, PI5P4Ka inh -63.0*, pAkt inh inactive and Six1-Eya2 inh -0.1.
`CC1(C)c2[nH]c3ccccc3c2C[C@H]2C(=O)N(Cc3ccccc3)C(=O)N21` gave PI4K2A block -1.1.
For C#CCOCCOCCOCCNc1nc(N2CCN(C(=O)[C@H](CCCN=C(N)N)n3cc(C(N)[C@H](C)CC)nn3)CC2)nc(N2CCN(C(=O)[C@H](CCCN=C(N)N)n3cc(C(N)[C@@H](C)CC)nn3)CC2)n1 (stereo partly specified) the results were CtBP-E1A inh -13.3, PI4K2A block -4.6, PI5P4Ka inh -60.9*, pAkt inh inactive and Six1-Eya2 inh -8.0.
`CC(Sc1nncn1C)C(=O)NCc1ccc2c(c1)OCO2` (stereo unspecified) gave CtBP-E1A inh 1.4, PI4K2A block -2.0, PI5P4Ka inh -4.6, pAkt inh inactive and Six1-Eya2 inh -1.6.
`COc1ccc(S(=O)(=O)/N=C2\C=C(Nc3ccc(O)cc3)C(=O)c3ccccc32)cc1` gave CtBP-E1A inh -87.5*, PI4K2A block inconclusive, PI5P4Ka inh -16.1, pAkt inh inactive and Six1-Eya2 inh inconclusive.
Clc1ccc2nc(-c3ccccc3)c(Cc3ccsc3)n2c1 was read as CtBP-E1A inh 2.3, PI4K2A block -3.9, PI5P4Ka inh -22.2, pAkt inh inactive and Six1-Eya2 inh -3.7.
Cc1cc(C(=O)N2CCN(c3ncccn3)CC2)sc1-c1ccccc1 was read as CtBP-E1A inh 6.3, PI4K2A block -1.5, pAkt inh inactive and Six1-Eya2 inh 3.5.
Cc1ccc(O)c(N=Nc2ccccc2)n1 was read as CtBP-E1A inh -23.2, PI4K2A block -67.4*, PI5P4Ka inh -77.9*, pAkt inh inactive and Six1-Eya2 inh -1.3.
CC(=O)Nc1ccc(NS(=O)(=O)c2ccc(Cl)s2)cc1 was read as CtBP-E1A inh -8.0, PI4K2A block 3.6, PI5P4Ka inh 1.2, pAkt inh inactive and Six1-Eya2 inh 7.2.
CCN(CC)C(=O)c1sc(NC(=O)Cc2ccccc2)c(C#N)c1C was read as CtBP-E1A inh -0.3, PI4K2A block -9.7, PI5P4Ka inh -5.3, pAkt inh -115.2%* and Six1-Eya2 inh 3.2.
For O=Cc1c(-c2ccc(Cl)cc2)oc2ccc(O)cc12 the results were CtBP-E1A inh -12.5, PI4K2A block -0.7, PI5P4Ka inh -67.0*, pAkt inh inactive and Six1-Eya2 inh 40.8.
For Cn1c(=O)[nH]c(=O)c2c1nc(SCC(=O)O)n2CCc1ccccc1 the results were CtBP-E1A inh -2.5, PI4K2A block -2.6, PI5P4Ka inh -56.7*, pAkt inh inactive and Six1-Eya2 inh 5.7.
CC(=O)N1CCC(C(=O)Nc2ccccc2)(N(Cc2ccccc2)C(=O)c2cccnc2)CC1 was read as CtBP-E1A inh -0.6, PI4K2A block -7.8, PI5P4Ka inh 3.0, pAkt inh -112.6%* and Six1-Eya2 inh 14.8.
`Cc1ccc(SC[C@H](c2ccccc2)N2CCN(CCc3ccccc3)CCC2=O)cc1` gave CtBP-E1A inh -16.9, PI4K2A block -0.9, PI5P4Ka inh -0.7, pAkt inh inactive and Six1-Eya2 inh -24.2.
Cn1cccc1/C=C1\SC(=S)N(NC(=O)c2ccccc2O)C1=O was read as CtBP-E1A inh inconclusive, PI4K2A block 4.2, PI5P4Ka inh -13.4, pAkt inh inactive and Six1-Eya2 inh inconclusive.
For COC(=O)c1ccc(CCc2cc(O)ccc2O)cc1 the results were CtBP-E1A inh -4.0, PI4K2A block -3.5, PI5P4Ka inh inconclusive, pAkt inh inactive and Six1-Eya2 inh -15.1.
Screening O=C(CSc1nc2ccccc2n1Cc1ccccc1)NCc1ccccc1 returned PI4K2A block -2.1.
`O=C(CCc1nc2ccccc2c(=O)[nH]1)Nc1nc(-c2cccs2)cs1` gave CtBP-E1A inh -3.3, PI4K2A block -0.4, PI5P4Ka inh -5.0, pAkt inh inactive and Six1-Eya2 inh 1.2.
N#CC1=C(N)Oc2n[nH]c(-c3cccs3)c2C1C1CCCCC1 (stereo unspecified) was read as CtBP-E1A inh -5.7, PI4K2A block 4.8, PI5P4Ka inh inconclusive, pAkt inh inactive and Six1-Eya2 inh -9.3.
Screening CC(C)CCNC(=O)Cc1ccc(Nc2nc(=S)[nH]c3ccccc23)cc1 returned CtBP-E1A inh 19.4, PI4K2A block 4.6, PI5P4Ka inh -16.8, pAkt inh inactive and Six1-Eya2 inh -85.8*.
For OCCNCCOc1ccccc1F the results were CtBP-E1A inh 3.0, PI4K2A block 4.0, PI5P4Ka inh -3.2, pAkt inh -107.3%* and Six1-Eya2 inh 0.6.
Cn1c(CN2CCCC2)nc2cc(NC(=O)COc3ccccc3)ccc21 was read as CtBP-E1A inh 2.8, PI4K2A block 6.1, PI5P4Ka inh -1.9, pAkt inh -105.9%* and Six1-Eya2 inh 3.5.
For CCOC(=O)c1nc(Nc2ccc(C(=O)O)cc2)c2ccccc2n1 the results were CtBP-E1A inh inconclusive, PI4K2A block -1.2, PI5P4Ka inh -7.8, pAkt inh inactive and Six1-Eya2 inh inconclusive.
Screening COCCNC(=S)N/N=C(\C)c1ccccc1O returned CtBP-E1A inh inconclusive, PI4K2A block 0.6, PI5P4Ka inh -8.1, pAkt inh inactive and Six1-Eya2 inh -68.8*.
Screening O=c1[nH]c(=S)[nH]c2sc3c(c12)CCCCCC3 returned CtBP-E1A inh -0.6, PI4K2A block -0.3, PI5P4Ka inh -60.1*, pAkt inh inactive and Six1-Eya2 inh 14.7.
`Cc1ccc(/C=C/C(=O)NC2CCCCCCC2)o1` gave CtBP-E1A inh -11.9, PI4K2A block -4.1, PI5P4Ka inh -55.2*, pAkt inh inactive and Six1-Eya2 inh -3.1.
c1ccc(-c2nc(-c3ccncc3)n[nH]2)nc1 was read as CtBP-E1A inh -1.5, PI4K2A block -29.4, PI5P4Ka inh 0.9, pAkt inh inactive and Six1-Eya2 inh -89.5*.
Screening Oc1cc(CNCc2ccccc2)c(O)cc1CNCc1ccccc1 returned CtBP-E1A inh -11.5, PI4K2A block -26.4, PI5P4Ka inh -55.9*, pAkt inh inactive and Six1-Eya2 inh -10.3.

From PubChem
